In the library only some 8% were active in any assay of this set; here they are far more common.
FBPA coupling cs = qHTS Assay for Inhibitors of Fructose-1,6-bisphosphate Aldolase from Giardia Lamblia: Coupling assay counterscreen; coupling enzyme system counterscreen, AmpLite Red fluorescence; activity change, negative = inhibition, % at 58.2 µM, hits read low; 0.67% of 290,000 active; in the data active = activity change below about -30%
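Final compound at 57.5 uM, incubated 10 min at RT with coupling enzyme reagent (glyceraldehyde-3-phosphate), then 20 min with substrate and AmpLite Red detection. Fluorescence read at 525/598 nm; tests interference with the coupling assay, not aldolase inhibition.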
RORg inh = qHTS for inhibitors of ROR gamma transcriptional activity | 5.4% of 310,000 active | Nuclear receptor ROR-gamma (Mus musculus), P51450 | Drosophila S2 Gal4-RORgamma UAS-luciferase reporter, 20 h | AID 2551, 2010 | Potency, µM (titrated, usually from 53.6 µM), inactives show at the highest dose activity change, negative = inhibition, hits mostly inhibitors; also: potency is read from the fitted curve at half-maximal effect; nearly all actives have a fitted effect of over 60% in size
Target sequence (P51450 whole entry, looked up, the tested form may be a part): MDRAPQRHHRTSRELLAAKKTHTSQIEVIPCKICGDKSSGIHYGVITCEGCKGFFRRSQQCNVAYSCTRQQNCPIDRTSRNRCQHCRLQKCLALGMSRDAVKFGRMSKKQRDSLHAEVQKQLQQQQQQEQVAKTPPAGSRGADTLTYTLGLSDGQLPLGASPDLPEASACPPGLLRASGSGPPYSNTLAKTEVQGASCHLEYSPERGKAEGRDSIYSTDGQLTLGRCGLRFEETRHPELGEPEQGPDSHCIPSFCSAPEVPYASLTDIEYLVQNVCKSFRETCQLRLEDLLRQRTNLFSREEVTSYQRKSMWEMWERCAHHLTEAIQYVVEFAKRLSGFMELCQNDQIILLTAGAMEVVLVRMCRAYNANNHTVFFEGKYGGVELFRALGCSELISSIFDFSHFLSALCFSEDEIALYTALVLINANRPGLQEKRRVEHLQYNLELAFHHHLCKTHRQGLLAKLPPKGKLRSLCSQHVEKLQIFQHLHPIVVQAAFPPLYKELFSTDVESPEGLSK
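ROR gamma transcriptional activity was tracked as Gal4-UAS luciferase output in stably transfected Drosophila Schneider cells, with compound added 1 hr before 700 uM copper sulfate induction and a 20 hr ambient-temperature incubation.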
ELG1 DNA repair = qHTS screen for small molecules that inhibit ELG1-dependent DNA repair in human embryonic kidney (HEK293T) cells expressing luciferase-tagged ELG1. Potency, µM (titrated, usually from 46.1 µM), for inactives: top-dose activity change, negative = inhibition, actives largely listed as inhibitors. 2.3% of 330,000 active. HEK293T ELG1-luciferase reporter, luminescence, 16 h; DNA damage induced by 5-fluorouridine; also: potency is read from the fitted curve at half-maximal effect; nearly all actives have a fitted effect of over 55% in size
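In this reporter screen, reduction of luminescence relative to DMSO vehicle indicated activity. Compounds and 5-fluorouridine were added together to 2,000 cells per well, incubated for 16 hr at 37 °C, then developed with ONE-Glo.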
Gal4-VP16 FLuc = VP16 counterscreen qHTS for inhibitors of ROR gamma transcriptional activity. Drosophila S2 Gal4-VP16 UAS-luciferase, luminescence, 20 h. Potency, µM (doses to about 53.6 µM), without a hit: at the top dose activity, negative = inhibition, actives largely listed as inhibitors. 3.5% of 310,000 active. AID 2546, 2010;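 also: Gal4-VP16 expression switched on by copper sulfate through the metallothionein promoter; potency is read from the fitted curve at half-maximal effect; nearly all actives have a fitted effect of over 50% in size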
TSHR antag = Antagonists of the Thyroid Stimulating Hormone Receptor: HTS campaign | TSHR-expressing cells, TSH-stimulated cAMP HTRF, 2 h; active compounds read low | Thyrotropin receptor (Homo sapiens), P16473 | 0.2% of 330,000 active | activity change, negative = inhibition, % at 11.5 µM;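 active = activity change below a set negative limit, meaning inhibition stronger than a set level, cut at about -70% in these data; inconclusive = activity change between two set negative limits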
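Antagonism was scored as loss of TSH-driven cAMP in TSHR cells, stimulated with 4nM TSH (EC80) for 2 hours at 37 deg C and detected by homogeneous HTRF competition immunoassay.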
The depositor's hits bear a star; ? = inconclusive; . = not tested or not shown; [ ] = dose if it differs, or a comment. Unless noted, calls follow the shape of the dose curve; as a rule, active = well fitted curve in the direction sought with a large enough effect; inconclusive = small, poorly fitted or top-dose-only effect, or another doubt; inactive = no such curve, though single readings can be large; an effect the other way counts as inactive or inconclusive. % is scaled to controls: 0 for no effect and ±100 for the full control effect.

SMILES	FBPA coupling cs	RORg inh	ELG1 DNA repair	Gal4-VP16 FLuc	TSHR antag
CCNC(=S)N=Nc1c(O)[nH]c2ccc(C(C)C)cc12	-1	2.8µM*	?	7.1µM*	4
COC(=O)NC(/C=C/c1ccccc1)[C@]1(C(C)=O)CCCC1=O (stereo partly drawn)	5	9%[10 µM]	.	-1%[10 µM]	.
CCOc1ccc(/C=N/n2c(C)nc3ccccc3c2=O)cc1	0	32%	?	-6%	-5
COc1ccc(CNc2nc3c(c(=O)n(Cc4ccc(F)cc4)c(=O)n3C)n2C)cc1	0	-34%	18µM*	-3%	1
COc1ccc(-c2csc(/C(C#N)=C\c3ccc(O)c([N+](=O)[O-])c3)n2)cc1OC	6	-7%	15µM*	2%	-72*
CC1CCC(C(C)C)C(OC(=O)Cn2c(-c3ccc(Br)cc3)[n+](C)c3ccccc32)C1 (stereo not drawn)	0	?	13µM*	?	4
CCOc1ccc(S(=O)(=O)N2CCCC(C(=O)N3CCN(c4ccccc4)CC3)C2)cc1 (stereo not drawn)	.	?	0%	?	-15
CN1CCN(C(=S)NC(=O)c2ccco2)CC1	0	3.5µM*	7%	14µM*	8
Cc1c(NC(=O)c2ccc(-c3ccccc3)cc2)cccc1C(=O)O	6	10µM*	?	?	-12
COc1ccc(CNC(=O)CCCn2nc(C)c3c(C)n(-c4ccc(C)cc4)nc3c2=O)cc1	0	5%	?	0%	3
C/C(=N\Nc1ncc(Cl)cc1Cl)c1ccc(N2CCOCC2)cc1	1	5µM*	6%	?	-1
O=Cc1cc2cc3c(cc2nc1Cl)OCCO3	9	15%	?	-4%	-1
C[C@@]12C=Cc3occc3C1CC[C@@]13C[C@@H](CCC12)[C@@](O)(CO)C3 (stereo partly drawn)	2	-35%	.	-26%	.
Cc1ccc(-c2[nH]ncc2CN2CCN(C(=O)c3cccs3)CC2)cc1C	0	26%	12µM*	-8%	7
COC(=O)C1CCN(C(=O)COC(=O)CNC(=O)c2ccc(Cl)cc2Cl)CC1	.	.	7%	.	2
CCC1CCCCN1C(=O)c1cc(COc2ccc3ncccc3c2)on1 (stereo not drawn)	3	?	?	2.8µM*	-19
C[C@@]1(C(NC(=O)c2cccs2)c2ccc(-c3ccccc3)cc2)C[C@H]1C1CCCCC1 (stereo partly drawn)	-3	-2%	.	3%	.
CC(=O)Nc1ccc2c(c1)nc(C)n2-c1ccccc1	0	66%	?	30%	12
C#CCCCO/N=C1/[C@H]2O[C@@H]2[C@@H](O)[C@H]2[C@H]1CCn1c(=O)n([C@@H](CC)c3ccccc3)c(=O)n12	0	-3%[10 µM]	.	-6%[10 µM]	.
Cc1ccc(NC(=S)Nc2cccc3cnccc23)c(C)c1	-36*	16µM*	21µM*	-26%	-8
O=C(O)CCCN1C(=O)/C(=C\c2ccco2)SC1=S	-9	4µM*	-6%	1.3µM*	-9
CCC(O)(CC)C(=O)N/N=C/c1cc(Br)cc(Br)c1O	0	0.79µM*	23µM*	3.2µM*	3
Cc1ccc(S(=O)(=O)N2CCN(c3ccc(C(=O)N4CCOCC4)cc3[N+](=O)[O-])CC2)cc1	-1	?	18µM*	-26%	-7
Oc1c(C(c2ccccn2)N2CCC(Cc3ccccc3)CC2)cc(Cl)c2cccnc12 (stereo not drawn)	-17	?	?	?	-1
Cc1cccc(CSCCNC(=S)Nc2ccccc2)c1	-4	5.6µM*	?	5.6µM*	-14
SMILES	FBPA coupling cs	RORg inh	ELG1 DNA repair	Gal4-VP16 FLuc	TSHR antag
Cc1cc(N2CCOCC2)ccc1/C=C\[N+](=O)[O-]	2	6.3µM*	?	10µM*	2
CC(/C=C1\SC(=O)N(CCCC(=O)O)C1=O)=C\c1ccccc1	10	0.1µM*	?	0.32µM*	-31
CC(=O)c1ccc(S(=O)(=O)N2CCN(C(=O)c3ccc(-n4nc(C)c(Cl)c4C)cc3)CC2)cc1	.	.	?	.	-11
Nc1nccc(/C=C/c2c(F)cccc2Cl)n1	-1	-26%	?	-5%[10 µM]	0
COc1ccc(CC(=O)Nc2cccc(-c3ccc4nncn4n3)c2)cc1OC	1	41%	7.3µM*	-1%	-16
O=C(Nc1cccc(Cl)c1)Nc1sccc1-c1nc2ccccc2s1	-11	?	1%	19%	-21
COCCCNC(=S)NNC(=O)Cn1nc(C)c(Br)c1C	5	3.2µM*	4%	11µM*	4
O=C(CN1c2cccc3cccc(c23)S1(=O)=O)NCCc1ccccc1	.	.	?	.	-16
COc1ccc(OC)c2sc(N3CCc4ccccc4C3)nc12	-2	12%	18%	-18%	-5
C=CCSCC(N)C(=O)O (stereo not drawn)	2	-20%	.	2%	.
COc1ccc(C(=O)Sc2nncc3ccccc23)cc1	0	11µM*	?	?	8
O=C(c1ccncc1)N1CCC2(CC1)CN(c1ccncc1)C2	-2	-2%	.	-10%	.
O=C(COC(=O)c1cc(Cl)nc(Cl)c1)Nc1ccc(Cl)c(S(=O)(=O)N2CCOCC2)c1	.	.	9%	.	0
CC(C)=CCC/C(C)=C/CNC(=O)C[C@H]1C[C@H](C(=O)N2CCCCC2)[C@@]2(CCc3ccccc3)c3[nH]c4cc(CCC(=O)N(C)C)ccc4c3CCN2C1=O	.	.	-11%	.	0
Cc1cc(NC(=O)c2ccc3c(c2)C(=O)N(C2CCCCC2)C3=O)no1	1	-12%	3%	8%	-9
COc1ccc(Cc2nnc(NC(=O)Nc3ccccc3)s2)cc1OC	-1	-2%	-19%	4%	-4
Cc1cc(NC(=O)c2cnn3c(C(F)F)cc(-c4ccccc4)nc23)no1	0	-12%[10 µM]	8.2µM*	?	-7
CCc1nnc(NC(=O)CSc2nnc(COc3cccc(C)c3)o2)s1	5	-107%	-1%	?	-1
CCC(=O)N/N=C/c1ccc(-c2ccc([N+](=O)[O-])cc2)o1	3	-9%	-4%	9%	-5
CCCCc1n[nH]c(=S)n1Cc1ccccc1	-1	4µM*	2%	16µM*	-11
CN(C)C(=S)Nc1ccc2ccccc2c1	1	16µM*	?	?	-10
COc1ccc(C(=O)C(CN2CCOCC2)c2ccccc2)cc1 (stereo not drawn)	3	13µM*	?	?	-8
